Experimental data: PubChem BioAssay (NCI)
Compounds without any hit were thinned out: in the full panel of roughly 83,000, 20% have a hit.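 Cells were grown in 96-well plates and exposed to the test compound at a single concentration for 48 hours; results are reported as percent growth, with values below 10 considered active.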 The source made the active and inactive calls.

Legend:
Assay in all cases: NCI-60 one-dose screen, 48 h (100 = growth as untreated, 0 = no growth, -100 = all killed)
HT29 colon = settings: 10 µM unless noted
SNB-75 CNS = settings: 10 µM unless noted
SNB-19 CNS = settings: 10 µM unless noted
U251 CNS = settings: 10 µM unless noted
PC-3 prostate = settings: 10 µM unless noted
UACC-62 melanoma = settings: 10 µM unless noted
LOX IMVI melanoma = settings: 10 µM unless noted
SK-MEL-2 melanoma = settings: 10 µM unless noted
EKVX NSCLC = settings: 10 µM unless noted
SN12C renal = settings: 10 µM unless noted
UO-31 renal = settings: 10 µM unless noted
TK-10 renal = settings: 10 µM unless noted
ACHN renal = settings: 10 µM unless noted
CAKI-1 renal = settings: 10 µM unless noted
A498 renal = settings: 10 µM unless noted
CCRF-CEM leukemia = settings: 10 µM unless noted
MOLT-4 leukemia = settings: 10 µM unless noted
SK-MEL-5 melanoma = settings: 10 µM unless noted
SR leukemia = settings: 10 µM unless noted
SK-MEL-28 melanoma = settings: 10 µM

Measured: growth

O=c1oc2ccc(I)cc2c(=O)n1-c1ccc(I)cc1F
inactive: HT29 colon 28.3% | SNB-19 CNS 21.2% | TK-10 renal 11.3%
active: SNB-75 CNS -22.6% | U251 CNS 1.81% | PC-3 prostate 3.97% | UACC-62 melanoma -28.6% | LOX IMVI melanoma 4.98% | SK-MEL-2 melanoma -29.7% | EKVX NSCLC 9.77% | SN12C renal 4.52% | UO-31 renal 8.63% | ACHN renal 4.07% | CAKI-1 renal -20.2% | A498 renal -73.3% | CCRF-CEM leukemia 6.91% | MOLT-4 leukemia -35.6%

Cc1cc(OC(=O)c2ccc([N+](=O)[O-])cc2)nc2[nH]c(=O)sc12
inactive: HT29 colon 105% | SNB-75 CNS 90.6% | SNB-19 CNS 98.6% | U251 CNS 97.1% | SK-MEL-5 melanoma 100% | UACC-62 melanoma 102% | LOX IMVI melanoma 98.8% | SK-MEL-2 melanoma 104% | EKVX NSCLC 92.1% | SN12C renal 101% | UO-31 renal 82.1% | TK-10 renal 103% | ACHN renal 103% | CAKI-1 renal 91.5% | A498 renal 104% | CCRF-CEM leukemia 106% | MOLT-4 leukemia 101% | SR leukemia 108%

COc1cc2cc3c(=O)n4c(cc5cc(OC)ncc54)c(=O)n3c2cn1
inactive: HT29 colon 111% | SNB-75 CNS 94.2% | SNB-19 CNS 105% | U251 CNS 104% | PC-3 prostate 97.2% | UACC-62 melanoma 111% | LOX IMVI melanoma 100% | SK-MEL-28 melanoma 106% | SK-MEL-2 melanoma 98% | SN12C renal 98.6% | UO-31 renal 88.8% | TK-10 renal 107% | ACHN renal 110% | CAKI-1 renal 98.4% | A498 renal 104% | CCRF-CEM leukemia 91.9% | MOLT-4 leukemia 99.2% | SR leukemia 98%

C[n+]1c2ccccc2nc2ccc(NCCO)cc21
active: HT29 colon 8.37%
inactive: SNB-75 CNS 98.8% | SNB-19 CNS 78.3% | U251 CNS 80.5% | PC-3 prostate 50.7% | UACC-62 melanoma 84.1% | LOX IMVI melanoma 90.6% | SK-MEL-28 melanoma 110% | SK-MEL-2 melanoma 102% | SN12C renal 85.6% | UO-31 renal 45.8% | TK-10 renal 127% | ACHN renal 83.7% | CAKI-1 renal 93.4% | A498 renal 75.1% | CCRF-CEM leukemia 64.5% | MOLT-4 leukemia 63.8% | SR leukemia 60.3%

CCOC(=O)c1ccc(N=Cc2sc(=O)[nH]c2O)cc1
inactive: HT29 colon 104% | SNB-75 CNS 84.9% | SNB-19 CNS 91.9% | U251 CNS 97.3% | SK-MEL-5 melanoma 99.8% | UACC-62 melanoma 91.2% | LOX IMVI melanoma 93.6% | SK-MEL-28 melanoma 105% | SK-MEL-2 melanoma 94.5% | EKVX NSCLC 93.4% | SN12C renal 95.3% | UO-31 renal 83.1% | TK-10 renal 98.4% | ACHN renal 90.3% | CAKI-1 renal 88.1% | A498 renal 110% | CCRF-CEM leukemia 101% | MOLT-4 leukemia 99.9% | SR leukemia 117%

CN(C)/C=C1\SC(=Nc2ccc(Cl)cc2)NC1=O
inactive: HT29 colon 110% | SNB-75 CNS 96.4% | SNB-19 CNS 102% | U251 CNS 99.7% | SK-MEL-5 melanoma 97% | UACC-62 melanoma 95.2% | LOX IMVI melanoma 101% | SK-MEL-28 melanoma 101% | SK-MEL-2 melanoma 104% | EKVX NSCLC 95.6% | SN12C renal 92.1% | UO-31 renal 90.4% | TK-10 renal 111% | ACHN renal 103% | CAKI-1 renal 96.1% | A498 renal 94.6% | CCRF-CEM leukemia 106% | MOLT-4 leukemia 101% | SR leukemia 123%

COc1cc(/C=C/C(=O)N2c3ccccc3CC2C)c(OC)c2c1OCO2 (stereo not drawn)
inactive: HT29 colon 83.8% | SNB-75 CNS 97.2% | SNB-19 CNS 96.2% | U251 CNS 87.6% | PC-3 prostate 68.7% | UACC-62 melanoma 84.5% | SK-MEL-28 melanoma 90.7% | SK-MEL-2 melanoma 98.6% | EKVX NSCLC 87.7% | SN12C renal 97.1% | UO-31 renal 77.9% | TK-10 renal 96% | ACHN renal 95.7% | CAKI-1 renal 101% | A498 renal 69.1% | CCRF-CEM leukemia 94.6% | MOLT-4 leukemia 84.6% | SR leukemia 102%

COc1cc(OC)cc(N2C(=O)N(Cc3ccc(C(C)(C)C)cc3)c3ccccc3S2(=O)=O)c1
inactive: HT29 colon 93.7% | SNB-75 CNS 73.9% | SNB-19 CNS 94.7% | U251 CNS 95.9% | PC-3 prostate 84.4% | UACC-62 melanoma 90.6% | LOX IMVI melanoma 85.1% | SK-MEL-28 melanoma 91.9% | SK-MEL-2 melanoma 88.5% | SN12C renal 86.1% | UO-31 renal 54% | TK-10 renal 97.8% | ACHN renal 81.2% | A498 renal 98.6% | CCRF-CEM leukemia 84.7% | MOLT-4 leukemia 93.3% | SR leukemia 41.8%

Cc1nc(Nc2ccccn2)sc1C(=O)/C=C/c1ccc(Cl)cc1
inactive: SNB-75 CNS 11.9% | SNB-19 CNS 32.7% | U251 CNS 14.8% | UACC-62 melanoma 48.2% | LOX IMVI melanoma 15.8% | SK-MEL-28 melanoma 61.8% | SK-MEL-2 melanoma 31.6% | EKVX NSCLC 27.8% | SN12C renal 32% | UO-31 renal 28.6% | TK-10 renal 61.5% | ACHN renal 23.2% | CAKI-1 renal 27.9% | CCRF-CEM leukemia 17.1% | MOLT-4 leukemia 17.2% | SR leukemia 15.6%
active: HT29 colon 5.45% | SK-MEL-5 melanoma -32.4% | A498 renal 6.49%

O=c1nc2sc3nc4ccccc4cc3cc-2s1
inactive: HT29 colon 147% | SNB-75 CNS 116% | SNB-19 CNS 101% | U251 CNS 115% | UACC-62 melanoma 116% | LOX IMVI melanoma 111% | SK-MEL-28 melanoma 110% | SK-MEL-2 melanoma 112% | EKVX NSCLC 48% | SN12C renal 101% | UO-31 renal 117% | TK-10 renal 131% | CAKI-1 renal 137% | A498 renal 94.6% | CCRF-CEM leukemia 127% | MOLT-4 leukemia 120% | SR leukemia 134%

COc1ccc(-c2nocc2-c2cccs2)cc1
inactive: HT29 colon 114% | SNB-75 CNS 89.4% | SNB-19 CNS 102% | U251 CNS 110% | PC-3 prostate 101% | UACC-62 melanoma 93.3% | LOX IMVI melanoma 108% | SK-MEL-2 melanoma 103% | EKVX NSCLC 91.6% | SN12C renal 103% | UO-31 renal 88.2% | TK-10 renal 104% | ACHN renal 103% | CAKI-1 renal 89.8% | A498 renal 107% | CCRF-CEM leukemia 105% | MOLT-4 leukemia 108% | SR leukemia 128%

CCn1c(Cc2ccccc2Nc2c(Cl)cccc2Cl)nnc1SCC(=O)NN1C(=O)/C(=C/c2cccc(OC)c2OC)SC1=S
inactive: HT29 colon 113% | SNB-75 CNS 87.3% | SNB-19 CNS 91.2% | U251 CNS 90.1% | SK-MEL-5 melanoma 97.1% | UACC-62 melanoma 96.6% | LOX IMVI melanoma 92% | SK-MEL-28 melanoma 104% | SK-MEL-2 melanoma 96.7% | EKVX NSCLC 93.2% | SN12C renal 95% | UO-31 renal 77.3% | TK-10 renal 108% | ACHN renal 96.9% | CAKI-1 renal 94.1% | A498 renal 103% | CCRF-CEM leukemia 96.6% | MOLT-4 leukemia 95.8% | SR leukemia 102%

COc1ccc(CCN2C(=O)/C(=C/c3ccc(C4Oc5ccccc5C5CC(c6cccc(OC)c6)=NN54)cc3)SC2=S)cc1 (stereo not drawn)
inactive: HT29 colon 104% | SNB-75 CNS 90.5% | SNB-19 CNS 99.1% | U251 CNS 101% | SK-MEL-5 melanoma 99% | UACC-62 melanoma 102% | LOX IMVI melanoma 96.4% | SK-MEL-28 melanoma 101% | SK-MEL-2 melanoma 99.8% | EKVX NSCLC 94.4% | SN12C renal 101% | UO-31 renal 82% | TK-10 renal 103% | ACHN renal 98.3% | CAKI-1 renal 95.7% | A498 renal 106% | CCRF-CEM leukemia 98.8% | MOLT-4 leukemia 104% | SR leukemia 115%

O=C(CN1C(=O)/C(=C\c2ccc(Cl)cc2)SC1=S)Nc1ncc(Cc2ccc(Cl)cc2)s1
inactive: HT29 colon 110% | SNB-75 CNS 88.6% | SNB-19 CNS 102% | U251 CNS 100% | SK-MEL-5 melanoma 95.7% | UACC-62 melanoma 99.9% | LOX IMVI melanoma 92.9% | SK-MEL-2 melanoma 105% | EKVX NSCLC 96.5% | SN12C renal 104% | UO-31 renal 80.8% | TK-10 renal 111% | ACHN renal 103% | CAKI-1 renal 88.1% | A498 renal 115% | CCRF-CEM leukemia 106% | MOLT-4 leukemia 106% | SR leukemia 116%

CC(C)C[C@H](C(=O)N[C@@H](C)C(N)=O)N1CC=CCN(O)S1(=O)=O
inactive: HT29 colon 93.1% [5 µM] | SNB-75 CNS 87.4% [5 µM] | SNB-19 CNS 86.2% [5 µM] | U251 CNS 107% [5 µM] | PC-3 prostate 100% [5 µM] | UACC-62 melanoma 108% [5 µM] | LOX IMVI melanoma 95.6% [5 µM] | SK-MEL-2 melanoma 103% [5 µM] | EKVX NSCLC 176% [5 µM] | SN12C renal 106% [5 µM] | UO-31 renal 109% [5 µM] | TK-10 renal 106% [5 µM] | ACHN renal 94.7% [5 µM] | CAKI-1 renal 115% [5 µM] | A498 renal 125% [5 µM] | CCRF-CEM leukemia 105% [5 µM] | MOLT-4 leukemia 102% [5 µM] | SR leukemia 95.3% [5 µM]

COc1ccc(C2=NN(/C=C3\SC(=O)NC3=Nc3ccc(F)cc3)C(c3ccc(F)cc3)C2)cc1 (stereo not drawn)
inactive: HT29 colon 98.8% | SNB-75 CNS 96.5% | SNB-19 CNS 95.1% | U251 CNS 94.1% | SK-MEL-5 melanoma 92% | UACC-62 melanoma 95.4% | LOX IMVI melanoma 97.6% | SK-MEL-28 melanoma 103% | SK-MEL-2 melanoma 102% | EKVX NSCLC 82.2% | SN12C renal 98.3% | UO-31 renal 73.4% | TK-10 renal 87.9% | ACHN renal 93.7% | CAKI-1 renal 89.1% | A498 renal 93.8% | CCRF-CEM leukemia 102% | MOLT-4 leukemia 98.4% | SR leukemia 106%

O=c1oc2ccc(F)cc2c(=O)n1-c1ccc(Cl)cc1F
inactive: HT29 colon 26.7% | SNB-19 CNS 16.1% | SK-MEL-28 melanoma 14.7% | CCRF-CEM leukemia 12.7%
active: SNB-75 CNS -13.6% | U251 CNS 2.3% | PC-3 prostate 0.0571% | UACC-62 melanoma -8.7% | SK-MEL-2 melanoma -28.7% | EKVX NSCLC 9.11% | SN12C renal 1.59% | UO-31 renal 1.41% | TK-10 renal 5.92% | ACHN renal 1.55% | CAKI-1 renal -21.5% | A498 renal -51% | MOLT-4 leukemia -5.46%
